Assay [1] concerns Hepatitis C virus NS3 helicase. Kind of assay: blockers of NS3h binding to ssDNA – biochemical, fluorescence polarization, LOPAC1280 library, primary screen (AID 687035; in the data active = inhibition above about 37%). Particulars: Purified HCV NS3 helicase, Cy5-dT15 ssDNA binding fluorescence polarization; stronger effect = higher value; concentration not given here. (In general: Polarisation of emitted light reports the rotation of a fluorescent probe.)

Assay [2] can be described thus: compounds altering Cy5-DNA-NS3h complex signal – biochemical, LOPAC1280, artefact control for HCV NS3 helicase inhibitor project (AID 687037; call rule not given here). The settings on record: Cy5-DNA-NS3h complex fluorescence interference counterscreen. (The purpose of a counterscreen is to sort out artefacts and off-target activity.)
A short description of assay [3]: viability loss in pontine glioma line – cell-based, SU-DIPG-XIII, MIPE4.0, CellTiter-Glo, qHTS, dose response (AID 1347061; cut-off not given, nearly all actives have AC50 up to about 37 µM;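 note: cells exposed to compound for 48 hours before readout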). Particulars: CellTiter-Glo ATP luminescence. (In general: Cellular ATP, detected with luciferase, serves as a proxy for viable cell number.)
Assay [4] can be described thus: viability loss in pontine glioma line – cell-based, JHH-DIPG-1, MIPE4.0, CellTiter-Glo, qHTS, dose response (AID 1347062; cut-off not given, nearly all actives have AC50 up to about 27 µM;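 for AC50: cells exposed to compound for two days before readout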). Particulars: JHH-DIPG-1 viability, CellTiter-Glo ATP luminescence.
Assay [5] can be described thus: growth inhibition of DIPG cells – cell-based, MIPE4.0 library, CellTiter-Glo luminescence, qHTS (AID 1347066).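 Note: cells exposed to compound for 48 hours before readout.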 Particulars: SU-DIPG-VI viability, CellTiter-Glo ATP luminescence.
Assay [6] can be described thus: blockers of cellular phospholipid synthesis – cell-based, LOPAC library, screen 4, primary screen (AID 1347384; call rule not given here). The settings on record: animal cells, phospholipid biosynthesis inhibition screen; at 10 µM.
Assay [7] is described as follows: P. berghei load reduction in hepatocytes – cell-based, HepG2, luciferase luminescence, HepG2 viability, primary screen (AID 624349; in the data active = parasite load remaining mostly below about 12%, no sharp cut-off; inactive = mostly above about 10%;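 note: 100% = mean of DMSO negative control wells on the same plate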). The settings on record: P. berghei liver stage in HepG2, luciferase luminescence, concentration not given here; parasite load remaining: stronger effect = lower value; viability: measured here: HepG2 viability without parasites.
Assay [8] is described as follows: viability loss in pontine glioma line – cell-based, SU-DIPG-XVII, MIPE5.0, CellTiter-Glo, qHTS, dose response (AID 1347060; cut-off not given, nearly all actives have AC50 up to about 26 µM;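 for AC50: cells exposed to compound for 48 hours before viability readout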). Particulars: CellTiter-Glo ATP luminescence.
Assay [9] in a line: viability loss in pontine glioma line – cell-based, SU-DIPG-IV, MIPE4.0, CellTiter-Glo, qHTS, dose response (AID 1347063).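 Note: compound exposure lasted 48 hours before the viability readout.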 Particulars: CellTiter-Glo ATP luminescence.
Assay [10] can be described thus: JHH-DIPG-1 glioma cell viability, MIPE5.0 library, CellTiter-Glo luminescence, qHTS (AID 1347067; cut-off not given, nearly all actives have AC50 up to about 26 µM;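 note: cells exposed to compound for 48 hours before readout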). The settings on record: JHH-DIPG-1 glioma viability, CellTiter-Glo ATP luminescence.
The nature of assay [11]: growth inhibition of DIPG cells – cell-based, MIPE5.0 library, qHTS (AID 1347068; cut-off not given, nearly all actives have IC50 up to about 30 µM). Particulars: SU-DIPG-XXV viability.
Assay [12] is described as follows: GFP-Q80 aggregate reduction, neuronal-like cells, cell-based, NGF-treated PC12, GFPQ80 (AID 1614).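 Note: lower means fewer inclusions and 0 means no inclusions at all.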 The settings on record: PC12 NGF-treated GFP-polyQ80 inclusion reduction.
Assay [13] can be described thus: compounds altering circadian rhythm period length – cell-based, LOPAC library, luminescence reporter (AID 2774; call rule not given here;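 note: values are relative to mean of DMSO wells on each plate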). Particulars: circadian reporter cells, at 7 µM, actives lie on both sides.

Values joined by “and” are separate entries in the source; they are usually repeats but may differ in a detail not shown here. Equal entries are not always repeated. Records with an inconclusive call do not appear. Active and inactive are the calls of the source. Unless noted, no cut-off is given here; in the data, nearly all actives have AC50 up to about 30 µM.

As usually defined, the inhibition is the relative decrease from the control value, in per cent. In the case of `COc1cc2nc(N(C)CCCNC(=O)C3CCCO3)nc(N)c2cc1OC` (stereo not drawn), the inhibition in assay [1] is -3% (inactive). Besides, in [2], the fluorescence ratio (interference) was 1 (inactive). The result in assay [3], in assay [4], in assay [5] and in [6] was inactive.
In general, viability refers to a read-out of living cells in per cent, often relative to untreated cells. As for `Cc1ncc([N+](=O)[O-])n1CC(C)O` (stereo not drawn), the parasite load remaining in assay [7] is 136% (inactive) and 103% (inactive) and 36% (inactive). Further, the viability in assay [7] is 85.3% and 77% and 71%. Also, the result in assay [8], in assay [4], in assay [9], in assay [5], in assay [10] and in [11] was inactive.
For orientation: AC50 means the concentration giving half of the maximal activity seen. Turning to `CN1CCCC(n2nc(Cc3ccc(Cl)cc3)c3ccccc3c2=O)CC1` (stereo not drawn), in assay [7], the parasite load remaining is 30% (inactive) and 46.4% (inactive) and 19.4% (inactive); the viability is 75.4% and 180% and 64.4%. Also, the AC50 in assay [4] is 2.35 µM (active). Also, the AC50 in assay [9] was 6.62 µM (active).
With `Cc1ccc(-c2cc(C(F)(F)F)nn2-c2ccc(S(N)(=O)=O)cc2)cc1`, the result in assay [4], in assay [9], in [11] and in [6] was inactive. Further, the AC50 in [10] was 10.5 µM (active).
For `NS(=O)(=O)c1cc2c(cc1Cl)NC=NS2(=O)=O`, the inclusion score in assay [12] stood at 2. Besides, in assay [13], the period change was 0.02 h (inactive). The inhibition in [1] is -2% (inactive). Moreover, in assay [2], the fluorescence ratio (interference) is 0.9 (inactive). The compound was called inactive in assay [8], in assay [4], in assay [9], in assay [5], in [10] and in [11]. Moreover, the compound was classed as inactive in assay [6].
For `CC(C)(C)NCC(O)COc1cccc2c1C[C@H](O)[C@H](O)C2` (stereo partly drawn), the inclusion score in assay [12] was determined as 2. In assay [7], the parasite load remaining was 69.2% (inactive) and 72.2% (inactive) and 65.4% (inactive); the viability was 124% and 85.6% and 141%.
As for `OCCN1CCN(CCCN2c3ccccc3Sc3ccc(C(F)(F)F)cc32)CC1`, the period change in assay [13] was 0.01 h (inactive). The inhibition in [1] is -2% (inactive). In assay [2], the fluorescence ratio (interference) was 0.9 (inactive). In addition, the AC50 was 10.5 µM (active) in [8], 18.7 µM (active) in assay [9] and 3.72 µM (active) in assay [10]. The compound was called inactive in assay [6].
As for `CN(C)CCOC(c1ccc(Cl)cc1)c1ccccn1` (stereo not drawn), the inclusion score in [12] is 2.
In turn, `CCCNCC(O)COc1ccccc1C(=O)CCc1ccccc1` (stereo not drawn) registered an inclusion score in assay [12] of 2. Moreover, in [13], the period change is -0.03 h (inactive). Besides, the inhibition in assay [1] is -1% (inactive). Also, the fluorescence ratio (interference) in assay [2] was 1 (inactive). In addition, the compound was called inactive in assay [8], in assay [4], in [5], in [11] and in [6].
With `c1ccc2[nH]c(-c3cscn3)nc2c1`, the inclusion score in assay [12] was determined as 2. In addition, the compound was classed as inactive in [3], in assay [4], in assay [9], in [5], in [10] and in assay [11].
For the compound `CN(CCOc1ccc(CC2SC(=O)NC2=O)cc1)c1ccccn1` (stereo not drawn), the viability in [7] was 80.3% and 91.8% and 74.9%. Besides, the call in [8], in assay [4], in assay [9], in [5], in assay [10] and in [11] was inactive.

For the origin of these results see PubChem BioAssay.
